Measurements: PubChem BioAssay (NCI)
This is part of a sample that, as a whole, favours compounds with a hit. Of some 83,000 tested, about 20% had one in any assay.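 Step 1: grow cells in 96-well plates. Step 2: add test compound at a single concentration. Step 3: incubate 48 h. Step 4: record percent growth.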 Unmarked numbers belong to inactive results. Activity calls are given as the source filed them. The calls were made as follows: active = growth percent below 10; inactive = the rest.

Each molecule was assayed on LOX IMVI melanoma (assay: NCI-60 one-dose screen, 48 h (100 = growth as untreated, 0 = no growth, -100 = all killed)). Details: 10 µM.
With `CCc1ccc(-c2ccc(-n3nc(C)c4c(N)nc(Cc5ccccc5)nc43)cc2)cc1` the growth was 51.1%.
In the case of `O=[N+]([O-])c1ccc2ncccc2c1Cl`, the growth is reported as 20.9%.
`Cc1ccc(-n2nnnc2N)c(C)c1` showed a growth of 93.8%.
`Oc1ccc(-c2[nH]c3ccccc3c2-c2nc3ccccc3o2)cc1` showed a growth of 34.6%.
Molecule `CCc1ccc(C2=NN(c3ccc(S(C)(=O)=O)cc3)C(=O)CC2)cc1` has a growth of 35%.
For `COc1ccc(-c2nn(-c3cccc(Cl)c3)cc2-c2c(C#N)c(=O)n3[nH]c(-c4ccc(C)cc4)nc3c2C#N)cc1`, the growth was 39.7%.
`O=C1c2ccccc2C(=O)c2c1ccc(C(Br)Br)c2[N+](=O)[O-]` was tested, and the growth was -65.3% (active).
Work on `CCOC(=O)CC(S(=O)(=O)c1ccccc1)S(=O)(=O)c1ccccc1` yielded a growth of 98.6%.
Work on `CC(=O)Nc1ccc(S(=O)(=O)c2ccnc3cc(Cl)ccc23)cc1` yielded a growth of 73.7%.
Work on `O=C(Nc1cc([N+](=O)[O-])c2[nH]c(=O)c3ccccc3c2c1)C(F)(F)F` yielded a growth of 68%.
With `COc1cc2c(cc1NC(=O)C(F)(F)F)-c1ccc(NC(=O)C(F)(F)F)cc1C2` the growth was 94.2%.
`COc1ccc(/C(C#N)=C/c2cccc(OC)c2OC)cc1` showed a growth of 84.1%.
With `C/C(=C/CCC(C)[C@@H]1CC[C@]2(C)C3=C(CC[C@@]12C)[C@@]1(C)CCC(=O)C(C)(C)[C@@H]1CC3)C(=O)O` (some centres undefined) the growth was -53.9% (active).
Molecule `N#CC1=CC2CN(Cc3ccccc3)C1C1C(=O)N(c3ccccc3)C(=O)C21` (centres undefined) has a growth of 89.2%.
For `COC(=O)C1OC1c1cc([N+](=O)[O-])ccc1OC` (centres undefined), the growth was 93.4%.
`O=c1cn[nH]c2ccc(Br)cc12` was tested, and the growth was 97.2%.
`COc1cc(CNC(=O)C2CSC3(C)c4ccccc4C(=O)N23)cc(OC)c1OC` (centres undefined) was tested, and the growth was 105%.
For `O=C1/C=C/[C@@H](O)[C@@H]2C[C@@H](O)C[C@H]2/C=C/CCC[C@H](C(F)(F)F)O1`, the growth was -90.6% (active).
For `O=C1CCn2c1c(O)c1ccccc1c2=O`, the growth was 107%.
`COc1ccc(/C(=N\N)C(=O)c2ccccc2)cc1` (tested in a mixture with another compound) was tested, and the growth was 97.8%.
`O=C(CCl)Nc1ccc(Cc2ccc(NC(=O)CCl)cc2)cc1` was tested, and the growth was -84.6% (active).
Work on `CCOC(=O)C1=CSC2=NC3=C(CCC/C3=C\c3cc(OC)c(OC)c(OC)c3)C(c3cc(OC)c(OC)c(OC)c3)N12` (centres undefined) yielded a growth of 23%.
For `C=CCSC(CC)(CC)C(=O)NC`, the growth was 100%.
In the case of `CCN(CCCNc1cc2c(c(N)c1S(=O)(=O)O)C(=O)c1ccccc1C2=O)c1ccccc1`, the growth is reported as 94.7%.
For `Cc1ccc(S(=O)(=O)N/N=C2\CCCc3ccccc32)cc1`, the growth was 94.8%.
For `COc1cc(-c2nn(-c3cccc(NC(=O)CCNc4ccc(N5CCOCC5)cc4)c3)cc2-c2ccncc2)ccc1Cl`, the growth was 6.71% (active).
For `COc1cc2c(cc1NC(=O)C(Cl)Cl)-c1ccc(NC(=O)C(Cl)Cl)cc1C2`, the growth was 67%.
For `OCC1OC2C(NC(=S)N2c2ccccc2)C(O)C1O` (centres undefined), the growth was 100%.
Work on `Cc1cc(O)ccc1C1=NN(c2ccc(S(C)(=O)=O)cc2)C(=O)CC1` yielded a growth of 67.5%.
For `Cc1c(Cl)cccc1NC(=O)CN1CCOCC1`, the growth was 97.4%.
In the case of `O=C1c2ccccc2C(=O)c2c1ccc(C(Br)Br)c2Cl`, the growth is reported as -84.4% (active).
Molecule `CC[C@@H](C(=O)[C@@H](C)[C@@H](O)[C@H](C)[C@@H]1O[C@@H]([C@@H](CC)C(=O)N(CC)CC)CC[C@@H]1C)C1O[C@]2(C=CC(=O)[C@]3(CC[C@@](C)([C@H]4CC[C@](O)(CC)[C@H](C)O4)O3)O2)[C@H](C)C[C@@H]1C` (some centres undefined) has a growth of 34.3%.
Work on `COc1cc(C(=O)n2nc(-c3cc(OC)c(OC)c(OC)c3)nc2N)cc(OC)c1OC` yielded a growth of 95.8%.
`COc1ccc(C(=O)N2C=Cc3ccccc3C2C#N)cc1` (centres undefined) showed a growth of 95.4%.
With `COc1ccc(-c2nn(-c3cccc(Cl)c3)cc2-c2cc(-c3ccccc3)[nH]c(=O)c2C#N)cc1` the growth was 55.6%.
Molecule `CCOC(=O)C1C(C(=O)OCC)C2C(=O)C3C(C(=O)OCC)C(C(=O)OCC)C3C(=O)C12` (centres undefined) has a growth of 96.6%.
With `CC1=CC2C(C(O)CC3(C)C2CC(C)C32OCOC23COCO3)C2(C)C/C(=C/O)C(=O)C=C12` (centres undefined) the growth was -60.9% (active).
With `CCN(CC)CCOc1cccc2c1C(=O)c1ccccc1C2=O` the growth was 84.1%.
Work on `Cc1c2cnccc2c(C)c2c1oc1ccccc12` yielded a growth of 42.1%.
Work on `O=C(Nc1ccc(NS(=O)(=O)c2ccc(F)cc2)cc1)C12CC3CC(CC(C3)C1)C2` yielded a growth of 92.2%.

Each molecule was assayed on SK-MEL-28 melanoma in the same assay as above. Details: 10 µM.
`CCc1ccc(-c2ccc(-n3nc(C)c4c(N)nc(Cc5ccccc5)nc43)cc2)cc1` gave a growth of 92.4%.
For `O=[N+]([O-])c1ccc2ncccc2c1Cl`, the growth was 76.2%.
`Cc1ccc(-n2nnnc2N)c(C)c1` was tested, and the growth was 112%.
`Oc1ccc(-c2[nH]c3ccccc3c2-c2nc3ccccc3o2)cc1` gave a growth of 58%.
With `CCc1ccc(C2=NN(c3ccc(S(C)(=O)=O)cc3)C(=O)CC2)cc1` the growth was 50.7%.
`COc1ccc(-c2nn(-c3cccc(Cl)c3)cc2-c2c(C#N)c(=O)n3[nH]c(-c4ccc(C)cc4)nc3c2C#N)cc1` showed a growth of 92.3%.
`O=C1c2ccccc2C(=O)c2c1ccc(C(Br)Br)c2[N+](=O)[O-]` showed a growth of 102%.
For `CCOC(=O)CC(S(=O)(=O)c1ccccc1)S(=O)(=O)c1ccccc1`, the growth was 109%.
For `CC(=O)Nc1ccc(S(=O)(=O)c2ccnc3cc(Cl)ccc23)cc1`, the growth was 78.1%.
`O=C(Nc1cc([N+](=O)[O-])c2[nH]c(=O)c3ccccc3c2c1)C(F)(F)F` gave a growth of 114%.
Molecule `COc1cc2c(cc1NC(=O)C(F)(F)F)-c1ccc(NC(=O)C(F)(F)F)cc1C2` has a growth of 103%.
For `COc1ccc(/C(C#N)=C/c2cccc(OC)c2OC)cc1`, the growth was 84.5%.
`C/C(=C/CCC(C)[C@@H]1CC[C@]2(C)C3=C(CC[C@@]12C)[C@@]1(C)CCC(=O)C(C)(C)[C@@H]1CC3)C(=O)O` (some centres undefined) was tested, and the growth was -83.9% (active).
In the case of `N#CC1=CC2CN(Cc3ccccc3)C1C1C(=O)N(c3ccccc3)C(=O)C21` (centres undefined), the growth is reported as 102%.
For `COC(=O)C1OC1c1cc([N+](=O)[O-])ccc1OC` (centres undefined), the growth was 109%.
In the case of `O=c1cn[nH]c2ccc(Br)cc12`, the growth is reported as 123%.
`COc1cc(CNC(=O)C2CSC3(C)c4ccccc4C(=O)N23)cc(OC)c1OC` (centres undefined) gave a growth of 103%.
`O=C1/C=C/[C@@H](O)[C@@H]2C[C@@H](O)C[C@H]2/C=C/CCC[C@H](C(F)(F)F)O1` was tested, and the growth was -8.65% (active).
`O=C1CCn2c1c(O)c1ccccc1c2=O` showed a growth of 107%.
For `COc1ccc(/C(=N\N)C(=O)c2ccccc2)cc1` (tested in a mixture with another compound), the growth was 102%.
In the case of `O=C(CCl)Nc1ccc(Cc2ccc(NC(=O)CCl)cc2)cc1`, the growth is reported as 5.21% (active).
`CCOC(=O)C1=CSC2=NC3=C(CCC/C3=C\c3cc(OC)c(OC)c(OC)c3)C(c3cc(OC)c(OC)c(OC)c3)N12` (centres undefined) gave a growth of 67.2%.
`C=CCSC(CC)(CC)C(=O)NC` showed a growth of 110%.
Molecule `CCN(CCCNc1cc2c(c(N)c1S(=O)(=O)O)C(=O)c1ccccc1C2=O)c1ccccc1` has a growth of 102%.
For `Cc1ccc(S(=O)(=O)N/N=C2\CCCc3ccccc32)cc1`, the growth was 105%.
`COc1cc2c(cc1NC(=O)C(Cl)Cl)-c1ccc(NC(=O)C(Cl)Cl)cc1C2` was tested, and the growth was -54.7% (active).
Molecule `OCC1OC2C(NC(=S)N2c2ccccc2)C(O)C1O` (centres undefined) has a growth of 105%.
For `Cc1cc(O)ccc1C1=NN(c2ccc(S(C)(=O)=O)cc2)C(=O)CC1`, the growth was 81.2%.
Work on `Cc1c(Cl)cccc1NC(=O)CN1CCOCC1` yielded a growth of 109%.
`O=C1c2ccccc2C(=O)c2c1ccc(C(Br)Br)c2Cl` was tested, and the growth was 92.3%.
With `CC[C@@H](C(=O)[C@@H](C)[C@@H](O)[C@H](C)[C@@H]1O[C@@H]([C@@H](CC)C(=O)N(CC)CC)CC[C@@H]1C)C1O[C@]2(C=CC(=O)[C@]3(CC[C@@](C)([C@H]4CC[C@](O)(CC)[C@H](C)O4)O3)O2)[C@H](C)C[C@@H]1C` (some centres undefined) the growth was 19.5%.
`COc1cc(C(=O)n2nc(-c3cc(OC)c(OC)c(OC)c3)nc2N)cc(OC)c1OC` was tested, and the growth was 97%.
For `COc1ccc(C(=O)N2C=Cc3ccccc3C2C#N)cc1` (centres undefined), the growth was 95.3%.
In the case of `COc1ccc(-c2nn(-c3cccc(Cl)c3)cc2-c2cc(-c3ccccc3)[nH]c(=O)c2C#N)cc1`, the growth is reported as 71%.
`CCOC(=O)C1C(C(=O)OCC)C2C(=O)C3C(C(=O)OCC)C(C(=O)OCC)C3C(=O)C12` (centres undefined) gave a growth of 105%.
With `CC1=CC2C(C(O)CC3(C)C2CC(C)C32OCOC23COCO3)C2(C)C/C(=C/O)C(=O)C=C12` (centres undefined) the growth was 66.3%.
In the case of `CCN(CC)CCOc1cccc2c1C(=O)c1ccccc1C2=O`, the growth is reported as 111%.
Molecule `Cc1c2cnccc2c(C)c2c1oc1ccccc12` has a growth of 110%.
Work on `O=C(Nc1ccc(NS(=O)(=O)c2ccc(F)cc2)cc1)C12CC3CC(CC(C3)C1)C2` yielded a growth of 99.9%.
